Hits are enriched below; roughly 3.1% of the tested compounds scored in any of these assays.
TexasRed fluor: Total Fluorescence Counterscreen for Inhibitors of the Interaction of Thyroid Hormone Receptor and Steroid Receptor Coregulator 2; TRb/SRC2 Texas Red total fluorescence interference; Potency, µM (series often up to 106 µM), inactives show at the top dose fluorescence change, negative = quenching; 0.29% of 280,000 active; AID 1479, 2009; active = well fitted curve in either direction with a large enough effect; inconclusive = small, poorly fitted or top-dose-only effect
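Human TRb ligand-binding domain at 0.6 uM with 20 nM Texas Red SRC2 peptide in Tris buffer containing 1 uM T3 and 5% DMSO, incubated with compound 5 h at ambient temperature. Total fluorescence (555/632 nm) calculated as parallel + 2 × perpendicular.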
Tau ThT inhib: qHTS for Inhibitors of Tau Fibril Formation, Thioflavin T Binding. Microtubule-associated protein tau (Homo sapiens), P10636. recombinant tau K18 P301L, heparin-induced fibrillization, ThT fluorescence. Potency, µM (doses to about 57.4 µM), for the others: top-dose activity, negative = inhibition, hits mostly inhibitors. 2.1% of 270,000 active. AID 1460, 2008; note: nearly all actives have a fitted effect of over 55% in size
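Fibril formation assay: tau K18 P301L at 15 uM with trace Alexa 594 label, heparin inducer 20 uM, pH 7 sodium acetate buffer, 37 C for 6 hr; endpoint ThT signal.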
Tau FP inhib: qHTS for Inhibitors of Tau Fibril Formation, Fluorescence Polarization. Microtubule-associated protein tau (Homo sapiens), P10636. K18 P301L tau heparin fibrillization, Alexa594 FP, 6 h. Potency, µM (series often up to 57.7 µM), without a hit: at the top dose activity, negative = inhibition, hits mostly inhibitors. 0.39% of 280,000 active. AID 1468, 2008; note: nearly all actives have a fitted effect of over 55% in size
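Quantitative HTS format: compounds meet 15 uM recombinant K18 P301L tau and Alexa 594-tau tracer in 100 mM sodium acetate pH 7; 20 uM heparin triggers fibrillization at 37 C over 6 hr; FP gives the signal.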
RGS12 GoLoco inh: qHTS Assay for Inhibitors of RGS12 GoLoco Motif Activity (Red Fluorophore) | Gai1:RGS12 GoLoco peptide FP, rhodamine, 10 min | Potency, µM (highest dose often 61.6 µM), without a hit: top-dose activity, negative = inhibition, usual class: inhibitors | 0.44% of 230,000 active | AID 880, 2007; active = well fitted inhibition curve with a large enough effect, not every such curve was filed as active; inactive = no such curve, though single readings can be large or run the other way; note: nearly all actives have a fitted effect of over 30% in size
Tau fluor counter: Counterscreen qHTS for Inhibitors of Tau Fibril Formation, Fluorescence Polarization. tau K18 P301L Alexa594 fluorescence, heparin fibrillization. Potency, µM (doses to about 57.7 µM), without a hit: at the highest dose activity change, negative = decrease. 0.93% of 280,000 active. AID 1463, 2008; note: nearly all actives have a fitted effect of over 55% in size
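Human tau K18 P301L (15 uM unlabeled, 0.24 uM Alexa 594-labeled) in 100 mM sodium acetate pH 7 with 20 uM heparin, 6 hr at 37 C. ThT 30 uM added, 1 hr ambient; Alexa 594 FP and total fluorescence read at 555/632 nm.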
TRb SRC2 PPI: qHTS for Inhibitors of the Interaction of Thyroid Hormone Receptor and Steroid Receptor Coregulator 2 | AID 1469, 2008 | 0.065% of 280,000 active | Thyroid hormone receptor beta (Homo sapiens), P10828 | Potency, µM (doses to about 106 µM), inactives show at the highest dose activity change, negative = inhibition, most hits filed as inhibitors | TRbeta-SRC2 peptide binding, fluorescence polarization; receptor liganded with 1 µM T3;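 note: plate controls were bound peptide for no effect and peptide without receptor for full effect; nearly all actives have a fitted effect of over 50% in size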
Target sequence (P10828 whole entry, looked up): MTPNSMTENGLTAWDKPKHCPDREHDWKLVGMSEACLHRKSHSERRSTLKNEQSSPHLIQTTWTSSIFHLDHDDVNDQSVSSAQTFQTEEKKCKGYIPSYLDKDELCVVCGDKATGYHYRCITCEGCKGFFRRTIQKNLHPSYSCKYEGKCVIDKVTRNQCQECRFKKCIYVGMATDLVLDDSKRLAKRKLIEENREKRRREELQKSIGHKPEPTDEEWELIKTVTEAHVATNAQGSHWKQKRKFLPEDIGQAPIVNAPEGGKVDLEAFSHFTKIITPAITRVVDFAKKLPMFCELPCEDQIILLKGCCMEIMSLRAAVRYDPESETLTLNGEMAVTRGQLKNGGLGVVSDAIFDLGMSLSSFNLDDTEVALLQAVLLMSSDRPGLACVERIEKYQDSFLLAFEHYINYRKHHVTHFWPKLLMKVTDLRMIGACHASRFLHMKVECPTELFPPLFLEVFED
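Human TRb LBD (0.6 uM) plus Texas Red-labeled SRC2 peptide (20 nM), 1uM T3, 5% DMSO, 5 hr at ambient temperature. Decreased polarization (555/632 nm) flags inhibition; data normalized to free and bound peptide controls.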
Starred values were filed as active, the others as inactive; [ ] = remark or other dose. Unless noted, calls come from the whole dose curve; as a rule, active = well fitted curve in the direction sought with a large enough effect; inconclusive = small, poorly fitted or top-dose-only effect, or another doubt; inactive = no such curve, though single readings can be large; an effect the other way counts as inactive or inconclusive. Unless noted, % is set by controls: 0 for no effect and ±100 for the full control effect; potency is the fitted concentration of half-maximal effect.

For COc1ccc(/C=C/C(=O)Nc2sc(C)c(C)c2C(=O)O)cc1 the results were TexasRed fluor -7.6%, Tau ThT inhib 2.24µM*, Tau FP inhib -0.5%, Tau fluor counter inconclusive and TRb SRC2 PPI -2.0%.
For CCCCS(=O)(=O)NC1=NCN(CC)CN1 the results were TexasRed fluor -0.4%, Tau ThT inhib -5.1%, Tau FP inhib 1.3%, RGS12 GoLoco inh 7.0%, Tau fluor counter -0.8% and TRb SRC2 PPI 10.4%.
`Cc1[nH]c2ccccc2c1/C=N/NC(=O)c1cccs1` gave TexasRed fluor -4.7%, Tau ThT inhib 11.2µM*, Tau FP inhib 9.7%, RGS12 GoLoco inh 30.2%, Tau fluor counter 17.8µM*[quencher] and TRb SRC2 PPI -0.9%.
Screening C[C@H](O)[C@@H]1C(=O)N2C(C(=O)O)=C(SCCN=CN)C[C@@H]12 returned TexasRed fluor -0.7%[53 µM], RGS12 GoLoco inh 5.8%[21.6 µM] and TRb SRC2 PPI -2.9%[53 µM].
Screening Cc1cc(C)cc(NS(=O)(=O)c2ccc3[nH]cc(C(=O)NCc4ccccc4Cl)c(=O)c3c2)c1 returned TexasRed fluor inconclusive, Tau ThT inhib 5.1%, Tau FP inhib 3.16µM*, Tau fluor counter inconclusive and TRb SRC2 PPI -14.5%.
Screening CN1c2ccccc2C(C)(C)C12C=Nc1c(ccc3ccccc13)O2 (stereo not drawn) returned TexasRed fluor -24.4%, Tau ThT inhib 31.6µM*, Tau FP inhib inconclusive, RGS12 GoLoco inh -9.2%, Tau fluor counter inconclusive and TRb SRC2 PPI inconclusive.
For COc1cccc(NC(=O)CC2Nc3cc(C)c(C)cc3NC2=O)c1 (stereo not drawn) the results were TexasRed fluor -4.2%, Tau ThT inhib inconclusive, Tau FP inhib 9.9%, Tau fluor counter inconclusive and TRb SRC2 PPI 6.7%.
CC1(C)CC(=O)C(N=Nc2cc(Cl)c(Cl)c(Cl)c2)=C(O)C1 was read as TexasRed fluor -3.7%, Tau ThT inhib -18.5%, Tau FP inhib -2.8%, RGS12 GoLoco inh 10.9%, Tau fluor counter -12.2% and TRb SRC2 PPI 5.1%.
`O=[N+]([O-])c1ccc(NC(=S)NCCc2ccc(Cl)cc2)cc1` gave TexasRed fluor -2.6%, Tau ThT inhib inconclusive, Tau FP inhib 12.6µM*, RGS12 GoLoco inh -0.9%, Tau fluor counter 7.94µM*[quencher] and TRb SRC2 PPI -5.5%.
`CCC(C)c1ccc(C2C3=C(Nc4nc(N)[nH]c(=O)c42)c2ccccc2C3=O)cc1` (stereo not drawn) gave TexasRed fluor -0.7%, Tau ThT inhib inconclusive, Tau FP inhib -4.5%, RGS12 GoLoco inh 14.1%, Tau fluor counter inconclusive and TRb SRC2 PPI -1.5%.
FC(F)(F)c1cccc(NC(=S)Nc2cccc(NC(=S)Nc3cccc(C(F)(F)F)c3)n2)c1 was read as TexasRed fluor -1.0%, Tau ThT inhib -3.1%, Tau FP inhib 20µM*, RGS12 GoLoco inh 10.1%, Tau fluor counter 12.6µM*[quencher] and TRb SRC2 PPI -7.1%.
`CCn1cc(C(=O)OCC(=O)Nc2cc(S(=O)(=O)N(C)C)ccc2C)c(=O)c2ccc(C)nc21` gave TexasRed fluor -1.3%, Tau ThT inhib -13.1%, Tau FP inhib 1.1%, RGS12 GoLoco inh -25.4%, Tau fluor counter -9.1% and TRb SRC2 PPI 1.3%.
For CC(=O)N1CCN(C(=S)c2ccc(Cl)cc2)CC1 the results were TexasRed fluor 1.2%, Tau ThT inhib 5.6%, Tau FP inhib -3.1%, RGS12 GoLoco inh -1.4%, Tau fluor counter 0.3% and TRb SRC2 PPI -14.9%.
